{"source": "PubChem BioAssay AID624483", "about": "(NMMLSC, 2012)", "note": "In all, about 360,000 compounds went through this assay and about 11,000 (3.1%) were called active. Not shown: some 2% with an inconclusive outcome. Cut-off read from the data, not from the text of the source: active = fluorescence intensity above about 16000; inconclusive = no clear call, values can overlap the other calls; inactive = below that. For the sample, actives were picked, then their nearest neighbours and some compounds at random."}
{"assay": "compound fluorescence in toxin protease inhibitor counterscreen, primary screen, artefact control for toxin protease inhibitor project, biochemical, multiplex microsphere, HTS (AID 624483)", "conditions": "compound autofluorescence counterscreen, microsphere flow cytometry; hits give high values"}
{"compound": "CC1CCN(Cc2nc3c(c(=O)n(C)c(=O)n3C)n2CCc2ccccc2)CC1", "fluorescence intensity": "3630 (inactive)"}
{"compound": "COc1cc(NC(=O)C2CC(c3ccccc3O)=NO2)c(OC)cc1Cl", "note": "(stereo unspecified)", "fluorescence intensity": "3150 (inactive)"}
{"compound": "C=C(Br)Cn1c(CCCC)nc2ccccc21", "fluorescence intensity": "3410 (inactive)"}
{"compound": "CCOC(=O)[C@]12CCC=C1N(Cc1ccco1)C(=O)[C@H](CC(=O)N1CCSCC1)C2", "fluorescence intensity": "4160 (inactive)"}
{"compound": "Nc1c(NCCc2ccccc2)c2ccccc2oc1=O", "fluorescence intensity": "3190 (inactive)"}
{"compound": "COC(=O)c1ccc(CSc2nc3cc(Cl)ccc3o2)cc1", "fluorescence intensity": "22300 (active)"}
{"compound": "Cc1oc(-c2ccccc2F)nc1CS(=O)(=O)CC(=O)NCCCN(C)C1CCCCC1", "fluorescence intensity": "17000 (active)"}
{"compound": "COCCNC(=O)c1ccc2nc(Cc3ccc(OC)c(OC)c3)oc2c1", "fluorescence intensity": "4160 (inactive)"}
{"compound": "Cc1ccc(N=Cc2c(O)n(-c3nccs3)c(=O)c3ccccc23)c(C)c1", "fluorescence intensity": "2410 (inactive)"}
{"compound": "C=C(C)c1cccc(C(C)(C)NC(=O)NC2CCCC2)c1", "fluorescence intensity": "9090 (inactive)"}
{"compound": "CCOC(=O)[C@]12CCCC=C1N(Cc1ccc3c(c1)OCO3)C(=O)[C@H](CC(=O)N1CCN(C(=O)c3ccco3)CC1)C2", "fluorescence intensity": "3930 (inactive)"}
{"compound": "Cc1ccc(N2C(=O)CC(Nc3cccc4ccccc34)C2=O)cc1", "note": "(stereo unspecified)", "fluorescence intensity": "3720 (inactive)"}
{"compound": "CC(=O)Nc1nc(C)c(Cc2ccccc2)c(=O)[nH]1", "fluorescence intensity": "2420 (inactive)"}
{"compound": "CCOC(=O)C1=C(CCc2ccccc2)NC(=O)NC1c1ccc2ccccc2c1", "note": "(stereo unspecified)", "fluorescence intensity": "3820 (inactive)"}
{"compound": "CCOc1ccc(CCN2C(=S)N([C@@H](CC(C)C)CN3CCC[C@@H]3CN3C(=S)NC[C@@H]3Cc3ccc(O)cc3)C[C@@H]2Cc2ccc(O)cc2)cc1", "fluorescence intensity": "6230 (inactive)"}
{"compound": "Cc1c(NC(=O)c2coc(=O)c(Br)c2)c(=O)n(-c2ccccc2)n1C", "fluorescence intensity": "2950 (inactive)"}
{"compound": "Cc1ccc(NC(=O)CSc2nnc(COc3ccccc3C)o2)cc1", "fluorescence intensity": "3160 (inactive)"}
{"compound": "CC1Oc2ccccc2N(Cc2cccnc2)C1=O", "note": "(stereo unspecified)", "fluorescence intensity": "22000 (active)"}
{"compound": "CC1CC(C)CN(CC(=O)N2c3ccccc3CCc3ccccc32)C1", "note": "(stereo unspecified)", "fluorescence intensity": "17600 (active)"}
{"compound": "Cc1cc2c(c(=O)n1C)C(C(C)C)C(C#N)=C(N)O2", "note": "(stereo unspecified)", "fluorescence intensity": "3460 (inactive)"}
{"compound": "Cc1ccc(S(=O)(=O)N(CC(=O)N2CCc3ccccc3C2)c2cccc(Cl)c2)cc1", "fluorescence intensity": "2460 (inactive)"}
{"compound": "Cc1noc(C)c1C(=O)OCC(=O)N1CCN(S(=O)(=O)c2ccc3ccccc3c2)CC1", "fluorescence intensity": "4540 (inactive)"}
{"compound": "CC(=O)Nc1ccc(CNc2nc(NCCN(C)C)nc3cc(-c4ccccc4)sc23)cc1", "fluorescence intensity": "3970 (inactive)"}
{"compound": "CCCC(=O)N1c2ccccc2NC2=C(C(=O)CCC2)C1c1ccc(F)cc1", "note": "(stereo unspecified)", "fluorescence intensity": "6490 (inactive)"}
{"compound": "CC(C)NC(=O)CSc1ccccc1C(=O)NCc1ccc2c(c1)OCO2", "fluorescence intensity": "2170 (inactive)"}
{"compound": "C=CCn1c(N)cc(=O)nc1SCC(=O)Nc1cccc2ccccc12", "fluorescence intensity": "4460 (inactive)"}
{"compound": "Cc1ccc(Nc2cc(=O)n(C3CCCCC3)c(=O)[nH]2)cc1C", "fluorescence intensity": "3080 (inactive)"}
{"compound": "CC1CC(=NNC(=O)C2COc3ccccc3O2)CC(C)(C)C1", "note": "(stereo unspecified)", "fluorescence intensity": "4030 (inactive)"}
{"compound": "CCc1nc2ccc(C(=O)Nc3ccc(OC)c(OC)c3)cn2c1N(C)C(=O)c1cccc(OC)c1", "fluorescence intensity": "3840 (inactive)"}
{"compound": "CC(=O)N1Cc2cc(C(=O)NCc3cccc(F)c3)nc(-c3cccc(C4=CCCC4)c3)c2[C@H]1CCO", "fluorescence intensity": "5550 (inactive)"}
{"compound": "CCOc1ccc(NC(=O)c2ccc(NC(=O)COC(=O)c3ccc(NC(=O)CC#N)cc3)cc2)cc1", "fluorescence intensity": "4430 (inactive)"}
{"compound": "CCOC(=O)c1cc(NC(=O)c2ccc(Cl)cc2)c(=O)oc1-c1ccccc1", "fluorescence intensity": "5720 (inactive)"}
{"compound": "COc1ccc(C(C)(O)c2nc(-c3cc(F)cc(F)c3)cs2)cc1", "note": "(stereo unspecified)", "fluorescence intensity": "3820 (inactive)"}
{"compound": "Cc1ccc(S(=O)(=O)N(C)C2(C)CCS(=O)(=O)C2)cc1", "note": "(stereo unspecified)", "fluorescence intensity": "21400 (active)"}
{"compound": "CN(C(=O)c1cccc(NC(=O)C2CCN(C(=O)OC(C)(C)C)CC2)c1)C1CCC1", "fluorescence intensity": "4250 (inactive)"}
{"compound": "COc1ccc(/C(O)=C2/C(=O)C(=O)N(CCCN(C)C)C2c2ccccc2)cc1OC", "note": "(stereo unspecified)", "fluorescence intensity": "21200 (active)"}
{"compound": "O=C(Nc1ccc(Cl)cc1)c1csc([C@@H]2O[C@H](CO)[C@H](O)[C@H](O)[C@H]2O)n1", "fluorescence intensity": "3610 (inactive)"}
{"compound": "O=C(CCCn1c(SCC(=O)c2ccccc2)nc2ccccc2c1=O)NCC1CCCO1", "note": "(stereo unspecified)", "fluorescence intensity": "23800 (active)"}
{"compound": "Cn1c(=O)c2c(nc(SCCNS(=O)(=O)c3ccccc3)n2C)n(C)c1=O", "fluorescence intensity": "10500 (inactive)"}
{"compound": "CCOC(=O)CSc1nnc(CNC(=O)c2ccco2)n1-c1ccc(F)cc1", "fluorescence intensity": "8100 (inactive)"}
{"compound": "CS(=O)(=O)N(CC(=O)Nc1ccc(F)cc1)C1CCCCC1", "fluorescence intensity": "3860 (inactive)"}
{"compound": "C#CCSc1nnc(-c2sc3ccccc3c2Cl)o1", "fluorescence intensity": "19600 (active)"}
{"compound": "CCOC(=O)c1c(-c2ccccc2)oc2ccc(OC(=O)N(C)C)cc12", "fluorescence intensity": "18300 (active)"}
{"compound": "O=C1c2ccccc2C(O)N1Cc1ccccc1", "note": "(stereo unspecified)", "fluorescence intensity": "11200 (inactive)"}
{"compound": "O=C(C(Cl)Cl)N1CCN(c2ccccn2)CC1", "fluorescence intensity": "2340 (inactive)"}
{"compound": "Cc1ccc(CN2CCN(c3ccccc3Cl)CC2)o1", "fluorescence intensity": "3970 (inactive)"}
{"compound": "CCOc1ccc(NC(=O)CN(C)C(=O)CCSc2ccc(F)cc2)cc1OCC", "fluorescence intensity": "3520 (inactive)"}
{"compound": "CCOC(=O)c1cc(C)sc1NC(=O)C1CCC1", "fluorescence intensity": "20200 (active)"}
{"compound": "CC(C)(C)S(=O)N1Cc2cc(C(=O)NCCCN3CCOCC3)nc(-c3cccc(-c4cc5ccccc5o4)c3)c2[C@H]1CCO", "note": "(stereo partly specified)", "fluorescence intensity": "4620 (inactive)"}
{"compound": "Cc1cc(C)cc(NC(=O)COC(=O)c2cc(C)oc2C)c1", "fluorescence intensity": "4090 (inactive)"}
{"compound": "CC1(C(=O)Nc2cccc3c2CCCC3)CCN1C(=O)C1(c2ccccc2)CC1", "note": "(stereo unspecified)", "fluorescence intensity": "3760 (inactive)"}
{"compound": "COc1cc(C(O)c2nc(-c3cnn(C)c3)cs2)ccc1F", "note": "(stereo unspecified)", "fluorescence intensity": "3800 (inactive)"}
{"compound": "O=C(c1ccccc1)c1cc(-c2ccccn2)c(N2CCOCC2)s1", "fluorescence intensity": "25300 (active)"}
{"compound": "CCN(CC)C(=O)CSc1nnc(-c2ccc(S(=O)(=O)NCc3ccccc3Cl)cc2)o1", "fluorescence intensity": "16600 (active)"}
{"compound": "NS(=O)(=O)c1ccc(Nc2nc(-c3ccccc3)cs2)cc1", "fluorescence intensity": "23200 (active)"}
{"compound": "CCOc1ccc(-n2c(O)c(/C=N/Nc3nc(C)cc(C)n3)c3ccccc3c2=O)cc1", "fluorescence intensity": "4560 (inactive)"}
{"compound": "COC(=O)Cc1nc2c(N)nc(N)nc2[nH]c1=O", "fluorescence intensity": "4130 (inactive)"}
{"compound": "COC(=O)[C@@]1(Cc2ccc(OC)cc2)[C@H]2c3cc(C(=O)N4CCCC4)n(Cc4ccc(OC(F)(F)F)cc4)c3C[C@H]2CN1C(=O)c1ccccc1", "fluorescence intensity": "5540 (inactive)"}
{"compound": "Cn1c(SCc2ccc(F)cc2)nnc1-c1ccncc1", "fluorescence intensity": "4260 (inactive)"}
{"compound": "CCCCOc1ccc(C(=O)NCc2ccncc2)cc1", "fluorescence intensity": "20300 (active)"}
{"compound": "Cc1ccc(C2SCC(=O)N2c2ccccc2)cc1", "note": "(stereo unspecified)", "fluorescence intensity": "3540 (inactive)"}
{"compound": "CCOC(=O)c1ccc(N2C(=O)CC(N3CCC(C(=O)OCC)CC3)C2=O)cc1", "note": "(stereo unspecified)", "fluorescence intensity": "2510 (inactive)"}
{"compound": "CCOC(=O)C1=C(CNC2CCCCC2)NC(=O)NC1c1cc(C)ccc1C", "note": "(stereo unspecified)", "fluorescence intensity": "4280 (inactive)"}
{"compound": "CCOc1ccc2c(c1)cc(CN(C(=O)CC)C1CCCCC1)c1nnnn12", "fluorescence intensity": "3990 (inactive)"}
{"compound": "CC(=O)Nc1ccc(S(=O)(=O)NCCc2ccccc2)cc1", "fluorescence intensity": "11200 (inactive)"}
{"compound": "O=C(Nc1ccc(Cl)cc1)c1csc([C@H]2C[C@H](O)[C@@H](CO)O2)n1", "fluorescence intensity": "2790 (inactive)"}
{"compound": "O=S(=O)(NC1CCCCC1N1CCCCC1)c1ccc(Cl)cc1", "note": "(stereo unspecified)", "fluorescence intensity": "5790 (inactive)"}
{"compound": "c1ccc(-c2nnc(SCc3nc4ccccc4[nH]3)o2)cc1", "fluorescence intensity": "18800 (active)"}
{"compound": "CC(=O)NC1=NC(=O)CS1", "fluorescence intensity": "22000 (active)"}
{"compound": "C#CCCCc1nc2ccccc2c(=O)n1N", "fluorescence intensity": "2060 (inactive)"}
{"compound": "CC12CN3CC(C)(CN(C1)C3c1cccs1)C2", "note": "(stereo unspecified)", "fluorescence intensity": "8490 (inactive)"}
{"compound": "CC(=O)c1cccc(NC(=O)c2cc(C)nn2-c2ccccc2)c1", "fluorescence intensity": "3940 (inactive)"}
{"compound": "Cc1cc(C)cc(NC(=O)CSCc2cnn(-c3ccccc3)c2-n2cccc2)c1", "fluorescence intensity": "3720 (inactive)"}
{"compound": "CCn1c(SCC(=O)Nc2cc(C)c(Cl)cc2OC)nnc1-c1ccco1", "fluorescence intensity": "5870 (inactive)"}
{"compound": "Cn1c(=O)c2c(nc(NCCNC(=O)c3ccco3)n2Cc2ccccc2F)n(C)c1=O", "fluorescence intensity": "5330 (inactive)"}
{"compound": "COC(=O)[C@@]1(Cc2ccc(F)cc2)[C@H]2c3cc(C(=O)N4CCCC4)n(C[C@H](O)CO)c3C[C@H]2CN1C(=O)c1ccccc1", "fluorescence intensity": "4320 (inactive)"}
{"compound": "CCOC(=O)N1CCN(C(c2ccnc3ccccc23)c2nnnn2-c2c(C)cccc2C)CC1", "note": "(stereo unspecified)", "fluorescence intensity": "5760 (inactive)"}
{"compound": "CN1C(=O)C2(OCCCO2)c2cc(Cl)ccc21", "fluorescence intensity": "3420 (inactive)"}
{"compound": "CCn1c(CC(=O)Nc2ccccc2)nnc1SCC(=O)N1CCOCC1", "fluorescence intensity": "6500 (inactive)"}
{"compound": "N#Cc1ccc(-c2nc3c(Cl)cc(C(F)(F)F)cn3c2Cc2ccccc2C(F)(F)F)cc1", "fluorescence intensity": "5560 (inactive)"}
{"compound": "Cc1cccc(-n2ncc(Cl)c(Cl)c2=O)c1", "fluorescence intensity": "3990 (inactive)"}
{"compound": "CCC(C)N(C)C1CCN(C(=S)Nc2ccc(OC)cc2)CC1", "note": "(stereo unspecified)", "fluorescence intensity": "4340 (inactive)"}
{"compound": "O=C(NCc1ccco1)C1CCCN1S(=O)(=O)c1ccccc1C(F)(F)F", "note": "(stereo unspecified)", "fluorescence intensity": "4200 (inactive)"}
{"compound": "CCOC(=O)C1=C(CSc2nnnn2C)N(C)C(=O)NC1c1ccccc1", "note": "(stereo unspecified)", "fluorescence intensity": "4330 (inactive)"}
{"compound": "COc1ccc(N(CC(=O)N2CCCCCC2)S(=O)(=O)c2ccccc2)cc1", "fluorescence intensity": "5240 (inactive)"}
{"compound": "Nc1ncnc2c1ncn2[C@@H]1O[C@H](C(=O)NCC(F)(F)F)[C@@H](O)[C@H]1O", "fluorescence intensity": "5880 (inactive)"}
{"compound": "CC(C)OC(=O)C(C#N)c1nc2ccccc2nc1N1CCN(Cc2ccccc2)CC1", "note": "(stereo unspecified)", "fluorescence intensity": "2960 (inactive)"}
{"compound": "O=S1(=O)CC(N2CCN(c3ccccn3)CC2)CN1Cc1ccc(F)cc1", "note": "(stereo unspecified)", "fluorescence intensity": "5970 (inactive)"}
{"compound": "COc1ccc(C(=O)C(C)OC(=O)c2cccc(S(=O)(=O)Nc3c(C)n(C)n(-c4ccccc4)c3=O)c2)cc1", "note": "(stereo unspecified)", "fluorescence intensity": "3490 (inactive)"}
{"compound": "O=C(CSc1nnc(-c2ccncc2)n1C1CCCCC1)Nc1ccccc1", "fluorescence intensity": "20700 (active)"}
{"compound": "CCCc1nc2oc3c(OCC)ncnc3c2c2c1COC(C)(C)C2", "fluorescence intensity": "19200 (active)"}
